PMC4336329 (PLoS ONE, 2015)
Among all 310,000 compounds or so, about 14,000 (4.5%) showed an effect of 50% or more. The effect is printed as a negative number. Shown is part of a subset that was picked to be rich in strong results.

Molecular target: human ether-à-go-go-related gene (hERG) potassium channel (human, UniProt Q12809)
Test: primary screen, population patch clamp on CHO cells stably expressing hERG; higher = less effect of the substance
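Note: peak tail current of the secondary pulse compared with the same well before compound.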

Chain of human ether-à-go-go-related gene (hERG) potassium channel (Q12809 whole entry, looked up): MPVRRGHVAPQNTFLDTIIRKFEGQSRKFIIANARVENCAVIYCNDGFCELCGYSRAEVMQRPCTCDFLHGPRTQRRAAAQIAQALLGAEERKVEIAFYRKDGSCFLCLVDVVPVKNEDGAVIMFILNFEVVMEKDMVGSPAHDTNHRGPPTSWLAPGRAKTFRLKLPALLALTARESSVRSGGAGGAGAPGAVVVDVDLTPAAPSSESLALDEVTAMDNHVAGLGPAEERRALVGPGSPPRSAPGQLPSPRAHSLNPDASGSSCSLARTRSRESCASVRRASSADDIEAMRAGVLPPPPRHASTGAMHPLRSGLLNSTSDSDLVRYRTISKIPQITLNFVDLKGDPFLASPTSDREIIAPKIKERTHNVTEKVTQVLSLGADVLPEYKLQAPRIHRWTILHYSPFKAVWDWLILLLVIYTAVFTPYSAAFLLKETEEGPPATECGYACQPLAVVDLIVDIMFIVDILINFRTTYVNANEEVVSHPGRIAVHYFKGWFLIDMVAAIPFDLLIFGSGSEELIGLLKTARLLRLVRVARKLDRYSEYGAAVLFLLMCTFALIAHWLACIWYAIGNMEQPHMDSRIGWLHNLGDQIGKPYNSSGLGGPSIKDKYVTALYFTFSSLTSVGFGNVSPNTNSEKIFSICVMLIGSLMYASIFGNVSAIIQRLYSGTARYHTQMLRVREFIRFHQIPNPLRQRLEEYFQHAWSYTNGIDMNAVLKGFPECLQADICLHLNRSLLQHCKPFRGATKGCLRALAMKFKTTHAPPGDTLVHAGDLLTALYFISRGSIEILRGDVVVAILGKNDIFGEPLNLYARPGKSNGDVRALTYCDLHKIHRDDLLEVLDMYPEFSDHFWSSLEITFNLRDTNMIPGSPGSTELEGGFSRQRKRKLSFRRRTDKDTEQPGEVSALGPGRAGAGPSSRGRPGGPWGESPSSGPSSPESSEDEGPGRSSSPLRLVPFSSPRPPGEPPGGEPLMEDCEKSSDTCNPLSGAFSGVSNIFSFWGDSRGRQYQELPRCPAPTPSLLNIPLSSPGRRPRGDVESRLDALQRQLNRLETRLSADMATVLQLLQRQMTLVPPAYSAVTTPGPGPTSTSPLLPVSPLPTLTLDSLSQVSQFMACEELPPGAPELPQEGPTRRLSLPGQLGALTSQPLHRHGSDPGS

Compound | hERG current change (%, negative = inhibition) at 10uM [%]
CCOC(=O)C1=C(N)OC2=C(C(=O)CCC2)C1c1cccs1 (stereo not drawn) | 1.13
COc1ccc(Cl)cc1NC(=S)N1CCC(c2ccc(C)cc2)C1 (stereo not drawn) | -1.95
COCCN(C(=O)c1csnn1)C(C(=O)NC1CCCC1)c1ccccc1 (stereo not drawn) | 3.23
CC(C)c1ccc(S(=O)(=O)N2CCN(CC(=O)Nc3ccc(Cl)cc3F)CC2)cc1 | -15.9
Fc1cccc(CN2CCC(Cc3ccccc3)CC2)c1 | 5.12
O=C(CN1CCN(c2ccc(Cl)cc2)CC1)Nc1ccc(F)cc1 | -60.9
CCOCCCNC(=O)CCNS(=O)(=O)c1ccc(C)cc1 | 3.47
COc1cc(/C=C2/SC(=S)NC2=O)ccc1OS(=O)(=O)c1ccc(C)cc1 | 39.8
NS(=O)(=O)c1cc(C(=O)OCC(=O)Nc2ccccc2[N+](=O)[O-])ccc1Cl | -6.13
COc1ccc(/C=C/C(=O)NC(C)(C)C)cc1S(=O)(=O)N1CCOCC1 | -15.2
COc1cccc(-c2nc(CS(=O)(=O)CC(=O)NC3CC3)c(C)o2)c1 | 16.1
CCn1cc(C(=O)O)c(=O)c2cc(F)c(N/N=C/c3ccccc3)cc21 | -27.2
COc1cccc(-n2c(SCC(=O)Nc3nccs3)nnc2-c2ccoc2C)c1 | -76.8
CC(C)n1c(O)c(N=NC(=O)CNC(=O)Cc2ccc(Cl)cc2)c2ccccc21 | -39.1
CCOC(=O)c1cc(-c2ccc([N+](=O)[O-])cc2)nc2c1c(=O)[nH]c(=O)n2Cc1ccccc1 | 11.9
COc1ccc(OC)c(NC(=O)CSc2ccc3nnc(-c4ccccn4)n3n2)c1 | -69
C#CCNC(=O)C1CCN(c2cc(C)nc(-c3ccccc3)n2)CC1 | -40.7
COc1ccc(CCN(C)C(=O)CNC(=O)Cc2cccc3ccccc23)cc1OC | -1.9
CCN(CC)CCn1c2c(c(SCC(=O)Nc3nc4ccc(C)cc4s3)nc1=O)CCC2 | -30.4
COc1ccc(CCN(C(=O)c2ccco2)C(C(=O)NC2CCCC2)c2ccncc2)cc1OC (stereo not drawn) | -55
O=C1NCCc2c1[nH]c1ccccc21 | -77

Compound | hERG current change (%, negative = inhibition) at 10uM [%]
CC(=O)NC(CC(=O)OCc1ccc([N+](=O)[O-])cc1)c1ccccc1 (stereo not drawn) | -63.1
O=C(NC1CCCCC1)NC1C2CC3CC(C2)CC1C3 (stereo not drawn) | -6.14
Cc1nnc2ccc(-c3cccc(C(F)(F)F)c3)nn12 | -9.04
COc1ccc(NC(=S)N(CCN2CCCCC2)Cc2ccco2)cc1 | -57.5
CCc1ccc2c(COC(=O)C3CSC4(C)CCC(=O)N34)cc(=O)oc2c1 (stereo not drawn) | -61.1
Cl.OC(CN1CCCCC1)CN(c1ccccc1)c1ccccc1 (stereo not drawn) | -63.2
CCN(CC)CCNS(=O)(=O)c1ccc(Cl)cc1.Cl | -12.9
COc1ccc(N2CCN(C(=O)CCCSc3nc4ccccc4[nH]3)CC2)cc1 | -62.3
CN1CCN(Cc2cccc(Oc3ccc(Cl)cc3)c2)CC1 | 1.98
Cc1ccc2nc(NC(=O)CSc3nc(=O)n(CCN(C)C)c4c3CCCC4)sc2c1 | -50.2
Cc1cccc(OCCCC(=O)Nc2ccc(S(=O)(=O)N3CCCC3)cc2)c1 | -21.3
COc1ccc2c(c1OC)C(=O)OC2c1c(O)nc(SC)n(-c2ccccc2)c1=O (stereo not drawn) | -2.74
CCN(CC)S(=O)(=O)c1ccc2c(c1)nc(SCC(=O)N(C)C1CCS(=O)(=O)C1)n2CC (stereo not drawn) | 6.94
CC1(C)CC(=O)C(C=NCCN2CCN(C3CC(=O)N(c4ccc(F)cc4)C3=O)CC2)=C(O)C1 (stereo not drawn) | 6.86
CCC(=O)N/C(N)=N/c1nc2ccccc2o1 | -10.3
Cc1cc(N/N=C/c2ccco2)c2ccccc2n1 | 16.6
COC(=O)C(C)Oc1ccc2c3c(c(=O)oc2c1)CCCCC3 (stereo not drawn) | -59.2
CCOC(=O)c1c(NC(=O)c2cccnc2)sc(C(C)=O)c1C | -5.09
NC(=O)c1c(NC(=O)c2cccnc2)sc2c1CCCC2 | 17.5
COC(=O)c1cccc(NC(=O)C23CC4CC(C2)CC(n2cncn2)(C4)C3)c1 | -25.4
CSc1cccc(NC(=O)/C=C/c2ccccc2)c1 | -7.06

Compound | hERG current change (%, negative = inhibition) at 10uM [%]
Cc1cc(C)c(NC(=O)C2CCN(C(=O)c3ccco3)CC2)c(C)c1 | 19.9
COC(=O)c1c(-c2cccs2)csc1NC(=O)CSc1ncnc2sc(C)c(C)c12 | 0.474
O=CN1CCN(C(C(=O)NC2CCCC2)c2ccc(Cl)cc2)CC1 (stereo not drawn) | -14.8
O=c1[nH]c(=S)n(CCC2=CCCCC2)c(O)c1C=NCCCn1ccnc1 | -69.3
O=C(O)CC[N+](=O)[O-] | 15.3
CCN(CC)S(=O)(=O)c1cccc(-c2nnc(SCc3nnc(-c4ccccc4)o3)n2C)c1 | -67.4
O=C(N/N=C/c1cccnc1)c1ccccc1OCc1ccc(Br)cc1 | -52.6
Cc1sc2ncnc(N3CCN(S(=O)(=O)c4ccc(Br)cc4)CC3)c2c1C | -47.5
COc1cccc(CN(C)CC2CCCN(CCc3ccc(Cl)cc3)C2)c1OC (stereo not drawn) | -74.5
O=C(Cn1c(=O)oc2ccccc21)c1ccccc1 | -5.11
O=C(NNc1ccccc1)C(=O)NNS(=O)(=O)c1ccc(CCCl)cc1 | 2.82
CCCn1nc(C(=O)NNC(=O)CCOc2ccccc2OCC)c2ccccc2c1=O | -21.8
C#CCn1cnc2c(cnn2-c2ccc(C)c(C)c2)c1=O | 3.21
COC(=O)c1ccccc1NC(=O)N1CCN(S(=O)(=O)c2ccc(Cl)cc2)CC1 | 7.58
CC(C)COP(=O)(OCC(C)C)C(O)c1ccccc1F (stereo not drawn) | -1.27
Cc1ccccc1C(=O)c1cccn1CC(=O)NCC(C)c1ccccc1 (stereo not drawn) | -20.3
Cc1ccc(OCc2nc3ccccc3[nH]2)cc1 | -9.02
C=CCOc1ccc(C(=O)n2cc(C(=O)OC)c3ccccc32)cc1 | 9.62
O=C(c1nc2ccccn2c1CN1CCCC(OCc2ccccc2)C1)N1CCCC1 (stereo not drawn) | -44.8
CC(C)CN(C(=O)COC(=O)C1CC1)c1c(N)n(Cc2ccccc2)c(=O)[nH]c1=O | 13
COc1ccc(OC)c(S(=O)(=O)n2nnc3cc(Cl)ccc32)c1 | 4.31

Compound | hERG current change (%, negative = inhibition) at 10uM [%]
COc1ccc(S(=O)(=O)N2CCCCCC2)cc1NC(=O)CN1C(=O)NC(C)(c2ccc(C)cc2)C1=O (stereo not drawn) | -12.8
O=C(O)CN1C(=O)/C(=C\c2cc([N+](=O)[O-])ccc2OCc2ccccc2Cl)SC1=S | 29.4
O=C(CSc1nnc(CN2CCOCC2)n1-c1ccc(Cl)cc1)Nc1ccc2c(c1)OCO2 | -9.87
Cc1ccccc1N1CCN(Cc2ccc3c(c2)OCO3)CC1 | -31.2
COCCCN1CCN(C2Cc3ccccc3Sc3ccc(Cl)cc32)CC1.O=C(O)/C=C\C(=O)O (stereo not drawn) | -73.5
Cc1cccc(NC(=O)COc2coc(CN3CCN(c4ccccc4)CC3)cc2=O)c1C | -28.6
COc1ccc(C(c2sc3nc(C)nn3c2O)N2CCN(Cc3ccccc3)CC2)cc1OC (stereo not drawn) | -18.3
Cc1ccc(C(=O)c2nc(C(=O)NCCO)nc3ccccc23)cc1 | 25.8
Cc1ccc(C2CC(c3ccccc3C)n3nc(N)nc3N2)cc1 (stereo not drawn) | -14.6
Clc1cccc(Cl)c1OCCOCCNCc1ccccc1.O=C(O)C(=O)O | -31.2
Cc1ccc(Cl)cc1N1CCN(S(=O)(=O)c2cccc(S(=O)(=O)N3CCCC3)c2)CC1 | 2.64
Cc1cccc(C)c1OCc1cc(C(=O)N2CCN(C3CCCC3)CC2)no1 | -67.9
CCOC(=O)c1[nH]c(C)c(C(=O)N2CCN(c3cccc(Cl)c3)CC2)c1C | -13.8
CCO[C@H]1OC(C(=O)O)=C[C@@H](c2cn(C(C)=O)c3ccccc23)[C@@H]1CCCO | 18.2
O=C(NCCCN1CCCC1=O)C1CCN(S(=O)(=O)c2cccc(Cl)c2Cl)CC1 | -18.7
O=c1c2cc(NC(=S)NCc3cccnc3)ccc2nc2n1CCCCC2 | -10.1
Cc1cc(Nc2ccc(C(=O)N3CCCCC3)cc2)c2cccc(C)c2n1 | -23.5
O=C(/C=C/c1ccc(F)cc1)N1CCN(Cc2ccccc2)CC1 | -40.6
O=C(Cn1cccc1C(=O)c1ccccc1)NCCCN1CCc2ccccc2C1 | -74.1
CSc1nc2ccccc2c(=O)n1Cc1ccc(F)cc1 | 15.4
O=[N+]([O-])c1cc([N+](=O)[O-])c(Oc2c(F)ccc(F)c2F)cc1NN1CCCCC1 | 19.8
